Screening results deposited in PubChem by National Center for Advancing Translational Sciences (NCATS).
A selection: hits, their analogues and other compounds. The true share with any hit is near 11%.
HTT cytoprotect = Huntington cell model cytoprotection by ATP luminescence | PC12 HTT-Q103 induced, cytoprotection, ATP luminescence, 40 h | Potency, µM (top dose mostly 56.4 µM), inactives show cytoprotection (ATP increase), hits mostly activators | 230,000 compounds, 0.14% hits | AID 1471; active means well fitted curve in the direction sought with a large enough effect; inconclusive means small, poorly fitted or top-dose-only effect, or another doubt; inactive means no such curve, though single readings can be large; an effect the other way counts as inactive or inconclusive; further: potency means the concentration at half of the fitted maximal effect; % of control where 0% means no effect; nearly all actives have a fitted effect of over 45% in size
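Huntington model: PC12 line, ecdysone-inducible HTTQ103 exon1–GFP, tebufenozide 100 nM. Test articles in a dose series. Endpoint luminescence from cellular ATP.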
HTT aggregate = reduces HttQ103-GFP aggregates in PC12 cells. PC12 HttQ103-GFP aggregates, Acumen cytometry, 40 h. AID 1688. 220,000 compounds, 1.1% hits. Potency, µM (series often up to 46.1 µM), for inactives: top-dose activity change, negative = inhibition, most hits filed as inhibitors; active means well fitted curve in the direction sought with a large enough effect; inconclusive means small, poorly fitted or top-dose-only effect, or another doubt; inactive means no such curve, though single readings can be large; an effect the other way counts as inactive or inconclusive; further: potency means the concentration at half of the fitted maximal effect; on the % scale 0 is the no-effect control and ±100 the full control effect; nearly all actives have a fitted effect of over 60% in size
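Steps: seed 1500 PC12 HTTQ103-GFP cells/well; add tebufenozide, 100 nM final; add compound titration; add ATPLite reagent; quantify GFP aggregates by laser scanning cytometry.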
GoLoco inh red = RGS12 GoLoco-Gai1 interaction inhibition | P63096 | Gai1:RGS12 GoLoco peptide FP, rhodamine, 10 min | Potency, µM (highest dose often 61.6 µM), for the others: at the top dose activity, negative = inhibition, actives largely listed as inhibitors | 230,000 compounds, 0.44% hits | AID 880; active means well fitted inhibition curve with a large enough effect, not every such curve was filed as active; inactive means no such curve, though single readings can be large or run the other way; further: potency means the concentration at half of the fitted maximal effect; on the % scale 0 is the no-effect control and ±100 the full control effect; nearly all actives have a fitted effect of over 30% in size
Target sequence (P63096 whole entry, looked up): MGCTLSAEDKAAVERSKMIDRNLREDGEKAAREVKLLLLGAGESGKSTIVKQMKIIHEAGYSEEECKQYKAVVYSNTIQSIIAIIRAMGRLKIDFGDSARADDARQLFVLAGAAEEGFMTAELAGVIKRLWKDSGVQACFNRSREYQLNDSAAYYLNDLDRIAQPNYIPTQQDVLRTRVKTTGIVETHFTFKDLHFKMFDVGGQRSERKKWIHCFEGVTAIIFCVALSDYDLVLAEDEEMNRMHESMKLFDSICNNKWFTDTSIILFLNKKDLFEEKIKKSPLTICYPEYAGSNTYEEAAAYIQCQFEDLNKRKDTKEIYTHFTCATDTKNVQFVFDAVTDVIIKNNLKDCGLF
PNC inhibitor = blocks assembly of the perinucleolar compartment. PC3M PTB-GFP, PNC prevalence imaging, 16 h; stronger effect = lower value. activity change (PNC), negative = inhibition, % at 10 µM. AID 2417. 140,000 compounds, 3.1% hits;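 active means readout at or below -70, meaning at least 70% loss of cells showing the perinucleolar compartment, a nuclear body marking cancer cells; inconclusive means readout between -30 and a set limit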;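 further: plate controls were DMSO wells for no effect and camptothecin positive control wells for full effect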
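Compounds are pinned in duplicate onto adhered PC3M cells stably expressing GFP-tagged PTB and incubated 16 h at 37 C. Cells are then fixed, nuclei stained with Hoechst, and PNC-positive cells counted.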
ALDH1A1 inh = ALDH1A1 (human) enzyme inhibition. P00352. Purified ALDH1A1, NADH fluorescence, propionaldehyde substrate. Potency, µM (highest dose often 75.3 µM), for the others: top-dose activity, negative = inhibition, usual class: inhibitors. 220,000 compounds, 7.3% hits. AID 1030;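 further: potency means the concentration at half of the fitted maximal effect; plate controls were no enzyme wells and a reference inhibitor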
HPGD block = HPGD (human) dehydrogenase inhibition | P15428 | purified HPGD, NADH fluorescence kinetic, PGE2 substrate | Potency, µM, without a hit: at the highest dose activity change, negative = inhibition, actives largely listed as inhibitors | 150,000 compounds, 4.3% hits | AID 894; further: potency means the concentration at half of the fitted maximal effect; on the % scale 0 is the no-effect control and ±100 the full control effect
Target sequence (P15428 whole entry, looked up): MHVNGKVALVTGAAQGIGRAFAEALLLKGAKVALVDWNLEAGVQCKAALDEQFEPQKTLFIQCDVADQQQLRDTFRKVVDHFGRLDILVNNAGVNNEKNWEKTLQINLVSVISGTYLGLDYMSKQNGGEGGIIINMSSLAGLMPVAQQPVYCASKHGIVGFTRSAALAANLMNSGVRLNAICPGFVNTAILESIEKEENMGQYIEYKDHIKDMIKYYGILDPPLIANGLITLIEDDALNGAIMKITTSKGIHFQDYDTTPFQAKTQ
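NADH formation kinetics: reaction with 30 uM PGE2 and 1 mM NAD+ (final), 20 nM enzyme, Tris-HCl pH 8 with Tween 20, after 15 min compound preincubation at room temperature. Fluorescence change, last versus first of five reads.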
* hit, by the source's call; u = inconclusive; x = not tested or not shown; [ ] = dose if it differs, or a comment. Unless noted, the call rests on the fitted dose curve; in most records, active means well fitted inhibition curve with a large enough effect (not every such curve was filed as active); inconclusive means small, poorly fitted or top-dose-only effect, or another doubt; inactive means no such curve, though single readings can be large or run the other way.

SMILES	HTT cytoprotect	HTT aggregate	GoLoco inh red	PNC inhibitor	ALDH1A1 inh	HPGD block
COC(=O)c1ccc(COc2ccccc2/C=C(\C#N)C(=O)Nc2ccc(C)cc2)cc1	-5%[10 µM]	2%	10%	u	7%	-3%
CC(/C=N/n1c(C2CCCCC2)n[nH]c1=S)=C\c1ccccc1	11%	-8%	18%	33	-8%	u
O=c1[nH]c2ccc(NC(=S)Nc3ccc(Cl)cc3Cl)cc2[nH]1	10%	15%	5%	7	u	-12%
Cc1ccc(CNC(=O)COC(=O)C2CCN(S(=O)(=O)c3cccs3)CC2)cc1	-19%	3%	3%	x	-2%	x
CC(C)(C)C1CCC(OC(=O)C[N+]2(C)CCCCC2)CC1 (stereo not drawn)	-43%	u	8.9µM*	x	-6%	x
COCCn1c(SCC(=O)c2c(-c3ccccc3)n(C)c3ccccc23)nnc1-c1ccncc1	8%[10 µM]	15%	-16%	-3	20µM*	-9%
CC1(C)Cc2ccccc2C(NNC(=O)c2ccncc2)=N1	-4%	8%	1%	42	3%	-11%
O=[N+]([O-])c1cc(S(=O)(=O)Nc2ccccc2)ccc1N1CCN(c2ccc(O)cc2)CC1	25%[10 µM]	4%	8%	37	32µM*	-20%
Cc1cc(-c2nc3c4c5c(sc4[nH]c(=O)n3n2)CCC5)c(C)o1	-9%[10 µM]	20%	13%	-8	-8%	20µM*
CCCCCCCCCCCC(=O)OCC(O)CO (stereo not drawn)	3%	-1%	-1%	x	x	x
C/C(=N\NC(=S)NCc1ccccc1)c1ccc2ccccc2c1	-16%[10 µM]	-4%	0%	-99*	3%	-5%
CC(=O)NCCCOc1ccc([N+](=O)[O-])cc1Cl	6%[10 µM]	2%[9.22 µM]	-5%	x	x	x
CN(C)/C=C/C(=O)c1cnc(-c2ccccc2Cl)s1	-46%	-5%[9.22 µM]	6%	x	7.1µM*	x
CCN(c1cccc(C)c1)S(=O)(=O)c1ccc2[nH]c(=O)c(=O)[nH]c2c1	31%[10 µM]	-20%	2%	-103*	u	u
CC1(C)CC(=O)C(C=NCc2ccc3c(c2)OCO3)=C(O)C1	22%[1.9 µM]	4%	-15%	u	-7%	-20%
CC12CCC(C[N+](C)(C)C1)C2(C)C (stereo not drawn)	15%	-12%	8.9µM*	x	7%	x
Cc1cc(Cl)ccc1Oc1nccc(N(C)C)c1C#N	-14%	-13%	10%	-3	9%	-19%
COc1ccc(S(=O)(=O)NC(C)CCc2ccccc2)cc1 (stereo not drawn)	-11%	-9%	11%	x	0.63µM*	x
COc1cccc(OCCNC(=O)Nc2cc(F)c(F)cc2Cl)c1	x	-30%	10%	x	4%	x
O=C(O)c1ccc(CNc2ccccc2C(=O)O)cc1	2%[10 µM]	-15%	-27%	-131*	u	u
O=C1OC(O)C(C(Cl)Cl)=C1Cl (stereo not drawn)	-56%	x	0%	x	20µM*	-8%
Cc1c(Cl)c(S(N)(=O)=O)cc(S(N)(=O)=O)c1NC(=O)c1ccc(Cl)cc1	0%[10 µM]	x	2%[14.2 µM]	x	10%[13.5 µM]	-8%
CCN(CC)c1nc2nonc2nc1N(CC)CC	17%	0.45µM*	4%	u	-5%	-10%
COc1cccc(CNC(=O)c2cc3oc4ccccc4c3n2C)c1OC	-10%[10 µM]	-18%	18%	-106*	u	u
CC(C)(C)c1ccc(OCCC(=O)NC2=NCCS2)cc1	-8%	0%	5%	2	-10%	-12%
SMILES	HTT cytoprotect	HTT aggregate	GoLoco inh red	PNC inhibitor	ALDH1A1 inh	HPGD block
COC(=O)CC1=COC(O)C2C(CO)=CC[C@@H]12 (stereo partly drawn)	-51%[10 µM]	x	x	x	-3%[13.5 µM]	x
C=CCn1c(SCC(=O)O)nnc1-c1ccc(C(C)(C)C)cc1	-23%	3%	-1%	u	u	-21%
NC(=O)COC(=O)CNC(=O)c1sc2ccccc2c1Cl	-7%[10 µM]	3%	7%	x	22µM*	x
C=CCOc1c(Cl)cc(CNCCC)cc1Cl	11%	-5%	9%	8	3%	-8%
COc1ccc(-c2ccc(-c3nc4c(c(=O)[nH]c(=O)n4Cc4ccccc4)n3C)o2)c([N+](=O)[O-])c1	-46%[10 µM]	4%	30%	-8	1%	28µM*
Cc1cnc(C(=O)Nc2ccc(N3CCCCC3)cc2)cn1	-91%	-5%	9%	x	2%	x
CCC(CC)C(=O)Nc1cccc(C(=O)Nc2ccc(S(N)(=O)=O)cc2)c1	-25%	-10%	4%	x	-4%	x
Cc1cc2ccccc2c(=O)n1CC(=O)N1CCN(c2cccc(Cl)c2)CC1	-7%	-1%	4%	1	-1%	-16%
O=C(OC(C(=O)Nc1ccc(Cl)cc1C(F)(F)F)c1ccccc1)c1c(Cl)cccc1Cl (stereo not drawn)	13%[10 µM]	-7%	3%	75	3.2µM*	-8%
CC1(C)CC(=O)C2=C(C1)OC(N)=C(C#N)C2c1ccccc1 (stereo not drawn)	14%	-6%	5%	31	14µM*	-17%
Cc1cc(C)c(OCC(=O)Nc2nnn(C)n2)c(Br)c1	-13%[10 µM]	2%	3%	-100*	-1%	-12%
CC1=C(C(=O)OC(C)C)C2(O)C(=O)c3ccccc3C2(O)N1 (stereo not drawn)	14%[10 µM]	-2%	-5%	u	13µM*	-11%
NCCC1([N+](=O)[O-])CCNCC1	-2%[10 µM]	x	-1%[14.2 µM]	x	12%[13.5 µM]	-3%
CC(C)C1=CC2=CC[C@H]3[C@@](C)(CCC[C@]3(C)C(=O)O)[C@@H]2CC1	5%	x	x	x	x	x
Nn1c(Cc2ccc(Br)cc2)n[nH]c1=S	12%[10 µM]	22%	3%	x	11µM*	x
CC(=O)NCCNc1ncncc1-c1ccccc1C	-14%	x	-12%	x	-5%	x
CCOC(=O)c1c(NC(=O)CSC(=S)N(C)C)sc(C)c1C	x	-18%	-5%	-16	25µM*	-18%
